From PubChem BioAssay (NCI)
The panel holds about 79,000 compounds, 15% with a hit somewhere; the sample as a whole holds those more often. Unmarked numbers belong to inactive results. Active and inactive are the calls of the source. No stated cut-off is given here; in the data, active means growth inhibition above about 70%; inactive means the rest.

How the values were obtained:
[1] = NCI Yeast Anticancer Drug Screen. Data for the rad52 strain (AID 147);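 further: 0% = growth of vehicle-treated control cultures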; conditions: S. cerevisiae rad52 mutant growth inhibition, active compounds read high
How it was run: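 Compounds are applied to a genetically defined yeast strain lacking normal DNA damage repair, and inhibition of growth is expressed relative to cultures given vehicle only.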

[2] = NCI Yeast Anticancer Drug Screen. Data for the wt1 strain (AID 149);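 further: 0% = growth of vehicle-treated wt1 cultures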; conditions: S. cerevisiae wt1 strain (SPY 50644) growth inhibition, active compounds read high
How it was run: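 wt1 yeast, compound-treated; % growth inhibition vs vehicle control.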

[3] = NCI Yeast Anticancer Drug Screen. Data for the rad50EPP+ strain (AID 151);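 further: 0% = growth of vehicle-treated control cultures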; conditions: S. cerevisiae rad50 mutant strain, active compounds read high
How it was run: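 Compounds were applied to the rad50EPP+ yeast strain, which bears a defined DNA repair alteration, and growth inhibition was determined relative to vehicle-treated cultures.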

[4] = NCI Yeast Anticancer Drug Screen. Data for the mgt1 strain (AID 153); conditions: S. cerevisiae mgt1 mutant growth inhibition, active compounds read high
How it was run: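 Strain: mgt1 yeast, one of a set carrying defined DNA damage repair or cell cycle control alterations. Compound-treated growth compared with vehicle.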

[5] = NCI Yeast Anticancer Drug Screen. Data for the rad50 strain (AID 155);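 further: 0% = growth of vehicle-only cultures of the same strain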; conditions: S. cerevisiae rad50 strain growth inhibition, active compounds read high
How it was run: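 Genetically altered yeast (DNA repair pathway); compound treatment; growth inhibition vs vehicle ctrl.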

[6] = NCI Yeast Anticancer Drug Screen. Data for the mec2-1 strain (AID 157); conditions: S. cerevisiae mec2-1 strain, active compounds read high
How it was run: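 Strain: mec2-1 (DNA repair/cell cycle alteration). Compound exposure, then growth measured; inhibition expressed relative to vehicle.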

[7] = NCI Yeast Anticancer Drug Screen. Data for the sgs1 mgt1 strain (AID 161);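 further: 0% = growth of cultures given vehicle only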; conditions: S. cerevisiae sgs1 mgt1 strain, active compounds read high
How it was run: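 Test agents were incubated with a DNA-repair-mutant yeast strain. Growth was then read and compared against vehicle-treated controls.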

[8] = NCI Yeast Anticancer Drug Screen. Data for the CLN2oe strain (AID 163);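 further: 0% = growth of vehicle-only control cultures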; conditions: S. cerevisiae CLN2oe strain, active compounds read high
How it was run: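 Growth of a genetically modified yeast strain is measured after compound exposure and compared with cultures given vehicle alone.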

[9] = NCI Yeast Anticancer Drug Screen. Data for the cln2 rad14 strain (AID 165);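 further: 0% = growth equal to vehicle treated cultures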; conditions: S. cerevisiae cln2 rad14 strain, active compounds read high
How it was run: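 Compounds are applied to the cln2 rad14 yeast strain, and growth is then compared with that of vehicle-treated cultures to give inhibition.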

[10] = NCI Yeast Anticancer Drug Screen. Data for the bub3 strain (AID 167); conditions: S. cerevisiae bub3 mutant strain, active compounds read high
How it was run: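 Yeast carrying a defined mutation is treated with each compound, and growth is compared with that of vehicle-exposed cells to give inhibition.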

[11] = NCI Yeast Anticancer Drug Screen. Data for the wt2 strain (AID 169);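 further: 0% = growth of vehicle-treated yeast cultures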; conditions: S. cerevisiae wt2 strain growth inhibition, active compounds read high
How it was run: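 This strain belongs to a panel of yeast strains with defined genetic alterations in DNA damage repair or cell cycle control. Compounds are applied, and growth inhibition is measured against vehicle-treated cultures.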

[12] = NCI Yeast Anticancer Drug Screen. Data for the mlh1 strain (AID 171);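 further: 0% = growth of vehicle-treated control cultures of the same strain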; conditions: S. cerevisiae mlh1 strain growth inhibition, active compounds read high
How it was run: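 Growth of the mutant yeast strain after compound exposure, expressed as inhibition relative to vehicle-only controls.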

[13] = NCI Yeast Anticancer Drug Screen. Data for the sgs1 strain (AID 173);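 further: 0% = growth of vehicle-only control cultures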; conditions: S. cerevisiae sgs1 mutant, active compounds read high
How it was run: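 Growth of a yeast strain bearing a defined genetic alteration is measured after compound treatment. Inhibition is expressed relative to vehicle-only controls.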

[14] = NCI Yeast Anticancer Drug Screen. Data for the mlh1 rad18 strain (AID 175); conditions: S. cerevisiae mlh1 rad18 strain growth inhibition, active compounds read high
How it was run: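 Read-out is yeast growth inhibition, calculated against vehicle-only controls. The compound was applied to a strain engineered with DNA damage repair alterations.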

[15] = NCI Yeast Anticancer Drug Screen. Data for the rad18 strain (AID 177); conditions: S. cerevisiae rad18 mutant growth inhibition, active compounds read high
How it was run: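 Growth of the mutant yeast strain after compound exposure, normalised to vehicle-only cultures.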

[16] = at 5.0 µM (retest, dose inferred, filed as 0.5)
[17] = at 50.0 µM (retest, dose inferred, filed as 5.0)

Structure (SMILES): O=C(NCCCNCCN1C(=O)c2cccc3cc([N+](=O)[O-])cc(c23)C1=O)c1cc(-c2ccccc2)nc2ccccc12
- growth inhibition ([1]; at 1.2 µM): -2%
- growth inhibition ([1]; at 3.7 µM): 2%
- growth inhibition ([1]; at 11.0 µM): 6%
- growth inhibition ([1]; at 33.0 µM): 38%
- growth inhibition ([1]; at 100.0 µM): 98% (active)
- growth inhibition ([2]; at 1.2 µM): 0%
- growth inhibition ([2]; at 3.7 µM): -1%
- growth inhibition ([2]; at 11.0 µM): -2%
- growth inhibition ([2]; at 33.0 µM): -6%
- growth inhibition ([2]; at 100.0 µM): 96% (active)
- growth inhibition ([3]; at 1.2 µM): 0%
- growth inhibition ([3]; at 3.7 µM): 2%
- growth inhibition ([3]; at 11.0 µM): 8%
- growth inhibition ([3]; at 33.0 µM): 19%
- growth inhibition ([3]; at 100.0 µM): 57%
- growth inhibition ([4]; at 1.2 µM): -1%
- growth inhibition ([4]; at 3.7 µM): 0%
- growth inhibition ([4]; at 11.0 µM): -1%
- growth inhibition ([4]; at 33.0 µM): 8%
- growth inhibition ([4]; at 100.0 µM): 99% (active)
- growth inhibition ([5]; at 1.2 µM): -2%
- growth inhibition ([5]; at 3.7 µM): 2%
- growth inhibition [5, 16]: -11%
- growth inhibition ([5]; at 11.0 µM): 8%
- growth inhibition ([5]; at 33.0 µM): 64%
- growth inhibition [5, 17]: 98% (active)
- growth inhibition ([5]; at 50.0 µM): 94.3% (active)
- growth inhibition ([5]; at 100.0 µM): 99% (active)
- growth inhibition ([6]; at 1.2 µM): 0%
- growth inhibition ([6]; at 3.7 µM): -1%
- growth inhibition [6, 16]: -1%
- growth inhibition ([6]; at 11.0 µM): 0%
- growth inhibition ([6]; at 33.0 µM): 5%
- growth inhibition [6, 17]: 86% (active)
- growth inhibition ([6]; at 50.0 µM): 91% (active)
- growth inhibition ([6]; at 100.0 µM): 99% (active)
- growth inhibition [7, 16]: -2%
- growth inhibition [7, 17]: 96% (active)
- growth inhibition ([7]; at 50.0 µM): 93.5% (active)
- growth inhibition ([8]; at 1.2 µM): 1%
- growth inhibition ([8]; at 3.7 µM): 3%
- growth inhibition ([8]; at 11.0 µM): -4%
- growth inhibition ([8]; at 33.0 µM): 10%
- growth inhibition ([8]; at 100.0 µM): 98% (active)
- growth inhibition [9, 16]: 33%
- growth inhibition [9, 17]: 78% (active)
- growth inhibition ([9]; at 50.0 µM): 93.6% (active)
- growth inhibition ([10]; at 1.2 µM): -4%
- growth inhibition ([10]; at 3.7 µM): 0%
- growth inhibition [10, 16]: -9%
- growth inhibition ([10]; at 11.0 µM): 2%
- growth inhibition ([10]; at 33.0 µM): 9%
- growth inhibition [10, 17]: 97% (active)
- growth inhibition ([10]; at 50.0 µM): 93.3% (active)
- growth inhibition ([10]; at 100.0 µM): 98% (active)
- growth inhibition ([11]; at 1.2 µM): -1%
- growth inhibition ([11]; at 3.7 µM): -1%
- growth inhibition ([11]; at 11.0 µM): -2%
- growth inhibition ([11]; at 33.0 µM): -2%
- growth inhibition ([11]; at 100.0 µM): 99% (active)
- growth inhibition ([12]; at 1.2 µM): -3%
- growth inhibition ([12]; at 3.7 µM): 1%
- growth inhibition ([12]; at 11.0 µM): 1%
- growth inhibition ([12]; at 33.0 µM): 9%
- growth inhibition ([12]; at 100.0 µM): 99% (active)
- growth inhibition ([13]; at 1.2 µM): -1%
- growth inhibition ([13]; at 3.7 µM): 1%
- growth inhibition ([13]; at 11.0 µM): 2%
- growth inhibition ([13]; at 33.0 µM): 17%
- growth inhibition ([13]; at 100.0 µM): 98% (active)
- growth inhibition [14, 16]: -1%
- growth inhibition [14, 17]: 97% (active)
- growth inhibition ([14]; at 50.0 µM): 97.6% (active)
- growth inhibition ([15]; at 1.2 µM): -3%
- growth inhibition ([15]; at 3.7 µM): -2%
- growth inhibition ([15]; at 11.0 µM): -1%
- growth inhibition ([15]; at 33.0 µM): 10%
- growth inhibition ([15]; at 100.0 µM): 99% (active)

Structure (SMILES): CCCCCCN(CCCCCC)CC(O)c1ccnc2ccc(OC)cc12 (stereo unspecified)
- growth inhibition ([1]; at 1.2 µM): 0%
- growth inhibition ([1]; at 3.7 µM): -2%
- growth inhibition ([1]; at 11.0 µM): -5%
- growth inhibition ([1]; at 33.0 µM): -7%
- growth inhibition ([1]; at 100.0 µM): 66%
- growth inhibition ([2]; at 1.2 µM): -1%
- growth inhibition ([2]; at 3.7 µM): -3%
- growth inhibition ([2]; at 11.0 µM): -5%
- growth inhibition ([2]; at 33.0 µM): -7%
- growth inhibition ([2]; at 100.0 µM): 15%
- growth inhibition ([3]; at 1.2 µM): -4%
- growth inhibition ([3]; at 3.7 µM): -2%
- growth inhibition ([3]; at 11.0 µM): -2%
- growth inhibition ([3]; at 33.0 µM): -5%
- growth inhibition ([3]; at 100.0 µM): -8%
- growth inhibition ([4]; at 1.2 µM): 1%
- growth inhibition ([4]; at 3.7 µM): 2%
- growth inhibition ([4]; at 11.0 µM): 0%
- growth inhibition ([4]; at 33.0 µM): -3%
- growth inhibition ([4]; at 100.0 µM): 74% (active)
- growth inhibition ([5]; at 1.2 µM): 1%
- growth inhibition ([5]; at 3.7 µM): 1%
- growth inhibition [5, 16]: -9%
- growth inhibition ([5]; at 11.0 µM): -1%
- growth inhibition ([5]; at 33.0 µM): -3%
- growth inhibition [5, 17]: 27%
- growth inhibition ([5]; at 50.0 µM): -10.1%
- growth inhibition ([5]; at 100.0 µM): 69%
- growth inhibition ([6]; at 1.2 µM): 2%
- growth inhibition ([6]; at 3.7 µM): -1%
- growth inhibition [6, 16]: -5%
- growth inhibition ([6]; at 11.0 µM): 1%
- growth inhibition ([6]; at 33.0 µM): 2%
- growth inhibition [6, 17]: 18%
- growth inhibition ([6]; at 50.0 µM): 1.15%
- growth inhibition ([6]; at 100.0 µM): 67%
- growth inhibition [7, 16]: -9%
- growth inhibition [7, 17]: 49%
- growth inhibition ([7]; at 50.0 µM): 74.5% (active)
- growth inhibition ([8]; at 1.2 µM): 6%
- growth inhibition ([8]; at 3.7 µM): 1%
- growth inhibition ([8]; at 11.0 µM): -1%
- growth inhibition ([8]; at 33.0 µM): 1%
- growth inhibition ([8]; at 100.0 µM): 36%
- growth inhibition [9, 16]: -12%
- growth inhibition [9, 17]: 26%
- growth inhibition ([9]; at 50.0 µM): -8.6%
- growth inhibition ([10]; at 1.2 µM): 5%
- growth inhibition ([10]; at 3.7 µM): 5%
- growth inhibition [10, 16]: -1%
- growth inhibition ([10]; at 11.0 µM): 6%
- growth inhibition ([10]; at 33.0 µM): 4%
- growth inhibition [10, 17]: 40%
- growth inhibition ([10]; at 50.0 µM): 26.6%
- growth inhibition ([10]; at 100.0 µM): 61%
- growth inhibition ([11]; at 1.2 µM): -1%
- growth inhibition ([11]; at 3.7 µM): -4%
- growth inhibition ([11]; at 11.0 µM): -5%
- growth inhibition ([11]; at 33.0 µM): -5%
- growth inhibition ([11]; at 100.0 µM): 68%
- growth inhibition ([12]; at 1.2 µM): -1%
- growth inhibition ([12]; at 3.7 µM): -3%
- growth inhibition ([12]; at 11.0 µM): -3%
- growth inhibition ([12]; at 33.0 µM): -4%
- growth inhibition ([12]; at 100.0 µM): 74% (active)
- growth inhibition ([13]; at 1.2 µM): -3%
- growth inhibition ([13]; at 3.7 µM): -2%
- growth inhibition ([13]; at 11.0 µM): -3%
- growth inhibition ([13]; at 33.0 µM): -3%
- growth inhibition ([13]; at 100.0 µM): 79% (active)
- growth inhibition [14, 16]: -3%
- growth inhibition [14, 17]: 14%
- growth inhibition ([14]; at 50.0 µM): 38.1%
- growth inhibition ([15]; at 1.2 µM): -5%
- growth inhibition ([15]; at 3.7 µM): -7%
- growth inhibition ([15]; at 11.0 µM): -7%
- growth inhibition ([15]; at 33.0 µM): -13%
- growth inhibition ([15]; at 100.0 µM): 35%
